Measurements reported in PubChem BioAssay AID2098 (Broad Institute, 2009).
The whole screen tested about 300,000 compounds, of which about 2,300 (0.77%) were called active.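 How the source made its calls: active means more than half of replicate wells show activity change below -50%, luminescence cut by over half; inconclusive means some wells, but at most half, below -50%; inactive means no replicate well below -50%.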 For the sample, actives were picked, then their nearest neighbours and some compounds at random.

Assay: blocking HSF1-driven luciferase expression – cell-based, NIH3T3, luminescence, primary screen (AID 2098);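 further: luciferase reports HSF-1 transcriptional activity via heat shock element; 0% = median of DMSO wells and -100% = zero luminescence signal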
Conditions: NIH3T3-HGL HSE-luciferase, MG132-induced, luminescence 8 h; active compounds read low; screened at 7.5 µM (by protocol)

Question: With `Cn1c(-c2sccc2OCc2cccc(C(F)(F)F)c2)n[nH]c1=S` as the compound, how does the activity change, negative = inhibition read?
Answer: -82.6% (active)

Question: Which activity change, negative = inhibition does the source give for `CC(C)N(Cc1nnc(-c2ccc(Cl)cc2)o1)C(=O)C1=COCCO1` here?
Answer: -0.126% (inactive)

Question: With `COc1cc(OC)c(C(=O)OCC(=O)N2CC(=O)Nc3ccccc32)cc1OC` as the compound, how does the activity change, negative = inhibition read?
Answer: 11.6% (inactive)

Question: Which activity change, negative = inhibition does the source give for `c1c2c(cc3sc(N4CCCCC4)nc13)OCCO2` here?
Answer: -55.1% (active)

Question: For `CC(Oc1ccc(F)cc1)C(=O)Nc1cc(S(=O)(=O)N2CCOCC2)ccc1N1CCN(C)CC1` (stereo not drawn), which activity change, negative = inhibition is on record?
Answer: -4.5% (inactive)

Question: With `O=C(c1ccc(NS(=O)(=O)c2ccc3[nH]c(=O)[nH]c3c2)cc1)N1CCCCC1` as the compound, how does the activity change, negative = inhibition read?
Answer: -2.36% (inactive)

Question: For `COc1ccccc1C(=O)NC(CCSC)C(=O)N1CCN(C/C=C/c2ccccc2)CC1` (stereo not drawn), which activity change, negative = inhibition is on record?
Answer: 6.22% (inactive)

Question: With `CSc1ccc(S(=O)(=O)NCC(=O)OCC(=O)NC2(C#N)CCCCC2)cc1[N+](=O)[O-]` as the compound, how does the activity change, negative = inhibition read?
Answer: 4.69% (inactive)

Question: With `O=C(Nc1cccc(F)c1)c1cc(-c2ccco2)nc2ccccc12` as the compound, how does the activity change, negative = inhibition read?
Answer: -58.6% (active)

Question: Which activity change, negative = inhibition does the source give for `COc1cc(SC)ccc1C(=O)Nc1cc(C)ccn1` here?
Answer: 28.6% (inactive)

Question: With `CSc1nsc(NC(=O)Nc2ccccc2)n1` as the compound, how does the activity change, negative = inhibition read?
Answer: 4.05% (inactive)

Question: Which activity change, negative = inhibition does the source give for `CC1(OC(=O)CCc2ccccc2)C(=O)C=C2C=C(c3ccc(C#N)cc3)N(CCc3ccccn3)C=C2C1=O` (stereo not drawn) here?
Answer: -80.1% (active)

Question: For `COc1ccc(C(=O)OCC(=O)NCCCc2ccccc2)cc1OC`, which activity change, negative = inhibition is on record?
Answer: -6.5% (inactive)

Question: With `COc1ccc(-c2nnc(SCC(=O)Nc3cccnc3Cl)n2C)cc1` as the compound, how does the activity change, negative = inhibition read?
Answer: -3.85% (inactive)

Question: With `O=C(COC(=O)c1ccccc1SCC(=O)N1CCCC1)Nc1ccccc1OC(F)F` as the compound, how does the activity change, negative = inhibition read?
Answer: 7.03% (inactive)

Question: With `CN(/N=C/c1ccccc1)C(=S)c1ccccc1` as the compound, how does the activity change, negative = inhibition read?
Answer: -0.878% (inactive)

Question: Which activity change, negative = inhibition does the source give for `NS(=O)(=O)c1ccc(CNC(=O)c2cnccn2)cc1` here?
Answer: -54.3% (active)

Question: With `Cn1c(=S)sc2ccc3ccccc3c21` as the compound, how does the activity change, negative = inhibition read?
Answer: -1.53% (inactive)

Question: Which activity change, negative = inhibition does the source give for `COc1ccc(C(=O)O/N=C(\N)c2ccccn2)cc1[N+](=O)[O-]` here?
Answer: 12.7% (inactive)

Question: With `O=C(N/N=C/c1ccc([N+](=O)[O-])o1)c1cccc(S(=O)(=O)N2CCOCC2)c1` as the compound, how does the activity change, negative = inhibition read?
Answer: 6.48% (inactive)

Question: Which activity change, negative = inhibition does the source give for `Cc1ccc(C(=O)CN2C(=O)NC3(CCc4ccccc43)C2=O)c(C)c1` (stereo not drawn) here?
Answer: 6.44% (inactive)

Question: For `Oc1ccc(Br)cc1/C=N/Nc1ccccn1`, which activity change, negative = inhibition is on record?
Answer: -72.1% (active)

Question: With `COc1ccccc1C(=O)NC(CCSC)C(=O)NNC(=O)c1ccccc1C` (stereo not drawn) as the compound, how does the activity change, negative = inhibition read?
Answer: -4.57% (inactive)

Question: For `COc1ccccc1NC(=O)C(C)OC(=O)c1ccc(-n2cnnn2)cc1` (stereo not drawn), which activity change, negative = inhibition is on record?
Answer: -4.36% (inactive)

Question: Which activity change, negative = inhibition does the source give for `COc1cccc(CNC(=O)C(=O)NCCC2CCCCN2S(=O)(=O)c2ccc(C)cc2)c1` (stereo not drawn) here?
Answer: -3.75% (inactive)

Question: Which activity change, negative = inhibition does the source give for `CC(=O)O[C@H]1CC[C@@]2(C)[C@@H](CC[C@@H]3[C@@H]2CC[C@]2(C)[C@@H](C(C)(C)O)C[C@@H]32)C1` here?
Answer: -1.58% (inactive)

Question: Which activity change, negative = inhibition does the source give for `O=C(Nc1cccc2ncccc12)c1ccc(-c2ccc(Cl)cc2Cl)o1` here?
Answer: 8.41% (inactive)

Question: With `CCOc1ccc(NS(=O)(=O)c2ccc(C(=O)NC3CCN(Cc4ccccc4)CC3)cc2)cc1` as the compound, how does the activity change, negative = inhibition read?
Answer: -0.719% (inactive)

Question: Which activity change, negative = inhibition does the source give for `O=C(O)/C=C\C(=O)Nc1ccc(OCc2ccccc2)cc1` here?
Answer: -65.7% (active)

Question: Which activity change, negative = inhibition does the source give for `CCN(Cc1ccccc1)C(=O)Cc1ccc(OC)c(S(=O)(=O)N2CCOCC2)c1` here?
Answer: -13.3% (inactive)

Question: For `O=S(=O)(Nc1ccc(-c2ccc(N3CCOCC3)nn2)cc1)c1cc(Cl)ccc1Cl`, which activity change, negative = inhibition is on record?
Answer: 11.6% (inactive)

Question: Which activity change, negative = inhibition does the source give for `COc1ccc(C(=O)N(Cc2ccccc2)c2ccc(C)cc2)cc1S(=O)(=O)N1CCOCC1` here?
Answer: 4.46% (inactive)

Question: Which activity change, negative = inhibition does the source give for `COc1cccc(N2CC(NS(=O)(=O)c3ccc(Cl)cc3)CC2=O)c1` (stereo not drawn) here?
Answer: 8.69% (inactive)

Question: With `CC(=O)c1ccc(S(=O)(=O)Nc2ccc(-c3ccc4nncn4n3)cc2)cc1` as the compound, how does the activity change, negative = inhibition read?
Answer: 2.56% (inactive)

Question: With `Cc1ccc(C(CNC(=O)Nc2ccccc2)N2CCN(C)CC2)cc1` (stereo not drawn) as the compound, how does the activity change, negative = inhibition read?
Answer: -9.11% (inactive)

Question: With `CCN(CC(=O)N1CCCC1)S(=O)(=O)c1ccc(F)cc1` as the compound, how does the activity change, negative = inhibition read?
Answer: -65.5% (active)

Question: With `COc1cccc(OCC(=O)NNC(=O)c2cnccn2)c1` as the compound, how does the activity change, negative = inhibition read?
Answer: -5.69% (inactive)

Question: With `CN(CC(=O)NCc1cccnc1)S(=O)(=O)c1cc(Cl)ccc1Cl` as the compound, how does the activity change, negative = inhibition read?
Answer: 1.42% (inactive)

Question: With `CCCNC(=O)CCn1cc(-c2ccc(OC)cc2)nc1CCN` as the compound, how does the activity change, negative = inhibition read?
Answer: -7.76% (inactive)

Question: Which activity change, negative = inhibition does the source give for `O=C(c1cc(-c2ccco2)nc2ccccc12)N(Cc1nnc(-c2ccc(Cl)cc2)o1)C1CC1` here?
Answer: 8.92% (inactive)

Question: Which activity change, negative = inhibition does the source give for `COc1ccc([C@@H]2[C@@H]3C(=O)N(C(C)(C)C)C(=O)[C@@H]3[C@]3(Cc4ccccc4)C(=O)N(c4cccc(Br)c4)C(=O)N23)cc1` here?
Answer: -4.65% (inactive)

Question: With `O=S1(=O)CC/C(=N\Nc2ccc(F)cc2)c2ccsc21` as the compound, how does the activity change, negative = inhibition read?
Answer: -74.8% (active)

Question: With `COc1ccc(CNC(=O)COC(=O)CCS(=O)(=O)c2ccc(C)cc2)cc1OC` as the compound, how does the activity change, negative = inhibition read?
Answer: -1.13% (inactive)

Question: With `COc1ccc(Br)cc1/C=N/NC(=O)c1cccc(S(=O)(=O)N2CCOCC2)c1` as the compound, how does the activity change, negative = inhibition read?
Answer: -2.38% (inactive)

Question: Which activity change, negative = inhibition does the source give for `O=C(Nc1cccnc1)c1noc2c1CCCCC2` here?
Answer: -52.6% (active)

Question: With `CCOc1ccc(N(CC(=O)NC2CCCCCC2)S(=O)(=O)c2c(C)[nH]c(=O)[nH]c2=O)cc1` as the compound, how does the activity change, negative = inhibition read?
Answer: -0.37% (inactive)

Question: Which activity change, negative = inhibition does the source give for `O=C(O)c1cc(Cl)c(Cl)cc1C(=O)Nc1cccc2ncccc12` here?
Answer: 15.1% (inactive)

Question: Which activity change, negative = inhibition does the source give for `CCN(CC(=O)NCc1ccco1)S(=O)(=O)c1ccc(F)cc1` here?
Answer: -5.85% (inactive)

Question: Which activity change, negative = inhibition does the source give for `CCN(C(=O)CSc1nnc(-c2ccncc2)o1)c1ccccc1` here?
Answer: -5.45% (inactive)

Question: For `COc1ccc(S(=O)(=O)N(C)CC(=O)N2CCCC2)cc1`, which activity change, negative = inhibition is on record?
Answer: 0.377% (inactive)

Question: With `CCCCn1c(N)c(N(CCOC)C(=O)c2cccc(OCc3ccccc3)c2)c(=O)[nH]c1=O` as the compound, how does the activity change, negative = inhibition read?
Answer: -6.51% (inactive)

Question: For `O=C(Nc1nnc(S(=O)(=O)N2CCOCC2)s1)c1cccc(Br)c1`, which activity change, negative = inhibition is on record?
Answer: 4.12% (inactive)

Question: With `CN1C/C(=C/c2cccs2)C(=O)/C(=C\c2cccs2)C1` as the compound, how does the activity change, negative = inhibition read?
Answer: 19.3% (inactive)
